Autofluor 339: intrinsic fluorescence of library compounds, ex339/em460 – biochemical, MLSMR library, data from DPM-DC assay, artefact control, profiling panel | compound autofluorescence, ex339/em460 nm, NADH buffer; hits give high values; 1 = no-compound wells, NADH background | fluorescence fold increase at 10 µM | actives 5.5% (n = 65,000);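 active means at 10 µM, mean starting fluorescence two-fold or more over control wells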;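 further: signal is the first read of a kinetic run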
A340 absorber: compound light absorbance at 340 nm, profiling panel, artefact control, biochemical, MLSMR library, data from PS, PMK, MK assays | compound absorbance at 340 nm, fold over control | fold change at 10 µM | 65,000 tested, under 10 active | AID 708, 2007;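 active means at 10 µM dose, initial 340 nm absorbance at least 2 fold that of control wells; inactive means change under 2 fold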;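 further: initial absorbance extrapolated from kinetic A340 decline of NADH oxidation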
DPM-DC inhibit: S. pneumoniae DPM-DC inhibitors, primary screen, biochemical, PK/LDH-coupled NADH fluorescence. actives 0.49% (n = 65,000). calls only at 10 µM. AID 556, 2006. diphosphomevalonate decarboxylase (Streptococcus pneumoniae D39). purified DPM-DC;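 active means the 320 compounds with the highest percent inhibition in the single-dose primary screen, excluding strongly autofluorescent ones, cut at about 32% in these data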;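 further: kinetic rate of NADH fluorescence loss reporting ADP formed by the decarboxylase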
Spn MK inh: S. pneumoniae MK inhibitors, primary screen, biochemical, PK/LDH-coupled NADH absorbance; inhibition, % at 10 µM; actives 0.48% (n = 65,000); purified MK, PK/LDH-coupled NADH absorbance 340 nm; mevalonate kinase [Streptococcus pneumoniae D39]; AID 555, 2006;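 active means ranked among the strongest by inhibition in the single 10 µM screen, a fixed top-ranked set picked for dose follow-up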
Spn PMK inh: S. pneumoniae PMK inhibitors, primary screen, biochemical, mevalonate pathway, pilot trial included. purified PMK, PK/LDH-coupled NADH absorbance 340 nm. inhibition, % at 10 µM. actives 0.49% (n = 65,000). phosphomevalonate kinase (Streptococcus pneumoniae D39);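 active means top-ranked compounds by inhibition in the single 10 µM screen, taking a fixed number of the strongest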;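 further: 0% = full reaction with DMSO carrier and 100% = background rate without enzyme reaction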
NADH coupling: inhibitors of PK/LDH coupling enzymes, profiling panel, artefact control, biochemical, MLSMR library. coupled PK/LDH NADH assays, four targets. IC50, µM (top dose mostly 10 µM), inactives show top-dose inhibition. actives 0.02% (n = 65,000). AID 774, 2007;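 active means single-dose screening hits from any of four coupled enzyme assays that gave an IC50 when retested across doses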;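 further: the DPM-DC format reads NADH fluorescence rather than 340 nm absorbance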
Active calls of the source: *; i = inactive; · = no result given; + = active, no number. Hits are enriched below; roughly 6.8% of the tested compounds scored in any of these assays.

SMILES	Autofluor 339	A340 absorber	DPM-DC inhibit	Spn MK inh	Spn PMK inh	NADH coupling
COc1cc(C(=O)N2CCC(NC(=O)C(Cc3ccccc3C)NC(C)=O)CC2)cc(OC)c1OC (centres undefined)	1.1	1	i	6	12	6%
COc1ccccc1-n1cc(C(=O)NCC(=O)N2CCN(c3ccccn3)CC2)c2ccccc2c1=O	1.2	1	i	4	0	1%
O=C(C1=COCCO1)N1CCN(C(c2ccccc2)c2ccccc2)CC1	1.1	1	i	3	5	3%
O=C(Nc1ccccc1F)N(CCCN1CCOCC1)Cc1cc2cc3c(cc2[nH]c1=O)OCCO3	3.8*	1	i	15	3	10%
Cc1nc2oc3c(NCc4ccccn4)ncnc3c2c2c1COC(C)(C)C2	1.9	1	+	0	3	5%
CCCCNc1nc2c(c(=O)n(C)c(=O)n2C)n1CCC	1	1	i	4	26*	10%
CC1CCN(C(=O)CSc2ccc3nnc(-c4ccccc4)n3n2)CC1	2.2*	0.99	i	5	7	5%
O=C1Nc2ccc(S(=O)(=O)NCCC3=CCCCC3)c3cccc1c23	3.6*	1	·	5	8	7%
CCOc1cc(C(=O)CSc2nnc(CNc3ccc(Cl)cc3)o2)ccc1NC(=O)CC	1.1	1	i	3	7	3%
CN(C)c1oc(-c2ccc(OCc3ccccc3)cc2)nc1C#N	3.9*	1.1	·	10	14	12%
Cc1cccc(-c2c3c(=O)n(C)c(=O)n(C)c3cn2-c2ccccc2O)c1	2.6*	1	i	11	0	10%
Cc1ccc2[nH]c(=O)c(-c3noc(-c4ccncc4)n3)cc2c1	1.2	1	i	9	4	3%
CN(C(=O)c1cccnc1)c1nnc(-c2ccccn2)s1	2.2*	0.94	i	6	20	12%
O=C(Nc1ccn(-c2ccccc2)n1)c1ccc(S(=O)(=O)N2CCCCCC2)cc1	1.1	1	i	4	8	4%
Cc1ccc(Nc2nc(N)nc(CN3CCN(C(=O)c4ccco4)CC3)n2)cc1Cl	1.1	1	i	7	11	6%
CCOC(=O)c1c(/N=C/N(C)C)sc(C(=O)OC)c1C	1	1.2	i	4	1	2%
COc1nc(-c2ccccc2)ccc1-c1noc(-c2cccs2)n1	2.2*	1.1	i	0	4	1%
Cc1cccc(N(CC(=O)NC2CCCC2)C(=O)CCCC(=O)Nc2ccccn2)c1	1.1	0.99	i	0	17	6%
O=C(NCc1ccccc1)C1C2C=CC3(CN(Cc4cccnc4)C(=O)C13)O2 (centres undefined)	0.98	0.99	i	0	27*	11%
c1ccc2[nH]c(-c3ccnc4ccccc34)nc2c1	2.1*	1.1	·	8	13	11%
Cc1ccc(S(=O)(=O)c2c(N)n(CC3CCOC3)c3nc4ccccc4nc23)cc1 (centres undefined)	2.1*	1.1	·	2	15	9%
CCCN(CCC)c1nc2ccccc2nc1C(C#N)C(=O)OCCOC (centres undefined)	1.5	1	i	7	5	4%
N#Cc1nc(-c2ccco2)oc1N1CCN(C(c2ccccc2)c2ccccc2)CC1	1.9	1.1	i	12	8	7%
CC(=O)N(Cc1ccco1)C1(C(=O)NC2CCCCC2)CCCCC1	1.2	1	i	8	6	5%
COC(=O)c1cc(OC)c(OC)cc1NC(=O)c1oc2ccccc2c1C	2.5*	1.1	+	9	5	16%
SMILES	Autofluor 339	A340 absorber	DPM-DC inhibit	Spn MK inh	Spn PMK inh	NADH coupling
CCS(=O)(=O)N1CCc2cc(OC)c(OC)cc2C1	1.1	1	i	6	0	2%
O=C(NCCCN1CCc2ccccc2C1)C1CCN(S(=O)(=O)N2CCCC2)CC1	0.99	1	i	0	24	9%
c1ccc2[nH]c(SN3CCOCC3)nc2c1	1.1	0.98	i	54*	13	26%
Cc1oc2cc(O)ccc2c(=O)c1N1C(=O)c2ccccc2C1=O	1.8	1.1	+	4	0	13%
CC(C)C(=O)N(Cc1cc2ccccc2[nH]c1=O)C(C)C	1.2	1	i	9	6	5%
CCc1nnc(NC(=O)CSc2nnc(COc3ccccc3)n2Cc2ccccc2)s1	1.8	1	+	10	12	20%
COc1cc2cc(C(c3nnnn3C3CCCC3)N3CCCCC3)c(=O)[nH]c2cc1OC (centres undefined)	3.5*	1.1	·	6	5	6%
CCCCc1nc(N2CCOCC2)c(C#N)c2c1CCCC2	1.8	1	i	15	2	6%
COCCCn1c2nc3ccccc3nc2c2c(=O)n(-c3ccccc3OC)cnc21	2.4*	1.1	i	7	12	8%
Cc1ccc(CN2CCSc3ccc(C(=O)N4CCN(c5ncccn5)CC4)cc32)cc1	4.9*	1	·	2	3	3%
COc1ccccc1/C=C/CN1CC(C)OC(C)C1 (centres undefined)	1.1	1.1	i	48*	0	16%
CCCC(=O)Nc1ccc(N2CCN(C(=O)CCC)CC2)cc1	1.1	1	+	0	11	14%
Cn1c(-c2c(N)n(C3CCCC3)c3nc4ccccc4nc23)nc2ccccc21	3.8*	1.1	·	10	12	11%
CCOC(=O)c1[nH]c(C)c(C(=O)OCC)c1C	1.1	1	i	0	0	0%
CCC(=O)Nc1ccc2oc(-c3cccc(C)c3)nc2c1	2.3*	1.1	·	0	0	0%
CCOc1ccc(-n2c(=S)sc3c(=O)[nH]c(SCC(=O)NCc4ccco4)nc32)cc1	1	1.1	i	0	12	4%
COCCn1cc(C(=O)N2CCCC(C)C2)c2c3ccccc3n(C)c2c1=O (centres undefined)	4.5*	1	·	8	12	10%
CCOC(=O)c1c(C)n(C)c2ccc(OC)c(NS(=O)(=O)c3ccc(Cl)s3)c12	1.1	1.1	i	3	78*	27%
Cc1ccccc1-c1c(C)oc2cc(O)ccc2c1=O	2.2*	1.1	·	0	18	9%
O=C(NCc1ccco1)C(NS(=O)(=O)c1cccc2nsnc12)c1ccccc1 (centres undefined)	1.3	1	i	1	13	5%

Source: PubChem (SRMLSC)
